CYP2C9 activ = activators of human CYP2C9; recombinant CYP2C9, luciferin-H conversion, luminescence; active compounds read high; factor 1 = untreated enzyme, 0 = blocked; activation factor at 5 µM; 96,000 compounds, 1.4% hits;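 active means activation factor of 2 or more for CYP2C9 at a 5 µM dose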;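 further: 0 = sulfaphenazole-blocked wells and 1 = vehicle-only wells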
Pyk2 oligo antag = blocks oligomerization of human Pyk2 in cells; Q14289; Q293 cells, Pyk2 FERM NanoBiT luminescence; active compounds read low; z-score (the deposit names both 25 µM and 10 µM); 99,000 compounds, 0.83% hits; AID 1347419;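 active means Z-score of -3 or lower, scaled per plate to the spread of control and sample wells; inactive means z-score above -3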;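 further: negative z-score means lost luminescence so less FERM oligomerization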
CYP2C19 inhib = inhibitors of human CYP2C19; P33261; CYP2C19 Supersomes, luciferin-H EGE luminescence, 30 min; inhibition, % at 5 µM; 96,000 compounds, 21% hits; AID 778;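 active means CYP2C19 inhibition above a set limit at 5 µM in the primary screen, cut at about 50% in these data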;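 further: plate controls were negative control wells for no effect and 2.5 mM tranylcypromine positive control for full effect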
CYP2C19 act = increases human CYP2C19 enzyme activity | P33261 | recombinant CYP2C19, luciferin-H EGE luminescence; active compounds read high; 0 = fully inhibited enzyme, 1 = untreated enzyme | activation factor at 5 µM | 96,000 tested, under 10 active | AID 1025;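 active means activation factor of at least 2 at 5 µM in the primary screen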;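 further: 0 = wells with 2.5 mM tranylcypromine and 1 = vehicle-only wells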
CYP2C9 inh = human CYP2C9 inhibition. 96,000 compounds, 20% hits. AID 777. inhibition, % at 5 µM. CYP2C9 Supersomes, luciferin-H conversion, luminescence. P11712;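 active means blocking of liver enzyme CYP2C9 beyond about 50% at 5 µM, limit read from the data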
An asterisk follows results filed as active; x = no result shown. Shown are actives, neighbours in structure and some others; about 28% of the full set was active somewhere.

SMILES	CYP2C9 activ	Pyk2 oligo antag	CYP2C19 inhib	CYP2C19 act	CYP2C9 inh
O=C(O)Cn1nnnc1SCC(=O)Nc1ccc(OC(F)(F)F)cc1	1.1	0.15	-17.9	1.2	-14.2
COc1ccccc1-n1c(C)nnc1SCC(N)=O	1.1	0.82	3.0	1	-5.3
Cc1cc(C)nc(NC(=O)CSc2nc3ccccc3o2)n1	0.8	0.42	63.4*	0.4	19.4
O=C(c1ccc(=O)n(Cc2ccc(Cl)c(Cl)c2)c1)N1CCOCC1	0.8	-0.05	37.8	0.6	23.6
CCC1CCCCN1CCCNC(=O)CC1Oc2ccc(C)cc2NC1=O (stereo not drawn)	0.9	x	-3.2	1	5.0
CCN(CC)c1ccc(C(=O)Nc2cccc(F)c2)cc1	0.9	-1.02	64.2*	0.4	6.6
Cc1cc(C)c2c(c1)-c1cc(C)nn1C(c1ccc3c(c1)OCO3)N2 (stereo not drawn)	0.8	0.23	33.1	0.7	20.0
Cc1ccc2c(COC(=O)c3n[nH]c4ccccc34)cc(=O)oc2c1	0.4	-0.37	12.2	0.9	56.7*
CC(=O)Nc1ccc(S(=O)(=O)NCCC(=O)OCCN2C(=O)c3ccccc3C2=O)cc1	0.1	0.46	69.8*	0.3	93.1*
Cc1c(C)n(C(=O)CSc2nc3ccccc3[nH]2)c2ccccc12	0.1	0.27	94.9*	0.1	94.3*
CCOC(=O)CSc1nc(CC)nc2ccccc12	0.8	0.39	45.0	0.6	16.7
CN(CCOc1ccc(-c2ccn(S(=O)(=O)c3ccc(Cl)cc3)n2)cc1)c1ccccn1	0.7	1.05	11.6	0.9	30.7
CCOC(=O)c1cc(-c2cc3ccccc3o2)n[nH]1	0.8	-0.11	30.7	0.7	22.8
Cc1ccc(CNC(=O)Cc2cccs2)cc1	1	0.12	89.9*	0.1	-4.3
CCOc1ccc(-c2[nH]nc3c2C(c2ccc4c(c2)OCO4)C(C#N)=C(N)O3)cc1OC (stereo not drawn)	0.6	0.01	31.3	0.7	42.5
CC(C)C(NC(=O)c1ccccc1NC(=O)c1ccco1)C(=O)O (stereo not drawn)	1	-0.34	7.5	0.9	-1.6
Cc1[nH]n(CCC#N)c(=O)c1CC(=O)N1CCN(c2ccccc2)CC1	1.3	-1.03	-13.5	1.1	-25.9
CC(C)NS(=O)(=O)c1ccc(NC(=O)C2CC3C=CC2C3)cc1 (stereo not drawn)	0.8	1.46	16.2	0.8	21.9
COc1ccc(Cn2c(CCC(=O)Nc3ccc(C)c(C)c3)nc3cccnc32)cc1	0	-1.05	64.5*	0.4	98.4*
COCc1cc(=O)[nH]c(Sc2c(-c3ccccc3)c3ccc(Cl)cc3[nH]c2=O)n1	x	0.49	x	x	x
Cc1cc(NCCO)c2cc(O)ccc2n1	1.1	0.28	-10.2	1.1	-11.4
CN(C(=O)c1ccco1)c1nc2c(s1)CCCC2	0.4	0.83	44.8	0.6	62.3*
CC(C)(C)NC(=S)Nc1ccc(Nc2ccccc2)cc1	0.5	-2.05	38.5	0.6	54.3*
O=S(=O)(c1ccc(Cl)s1)N1CCN(Cc2ccccc2)CC1	0.4	-0.45	84.3*	0.2	61.1*
O=C(COc1cccc(-n2cnnn2)c1)Nc1ccccc1	x	0.62	x	x	x
SMILES	CYP2C9 activ	Pyk2 oligo antag	CYP2C19 inhib	CYP2C19 act	CYP2C9 inh
Cc1c(C(N)=O)sc2ncn(CC(=O)OC(C)C)c(=O)c12	0.9	-0.01	3.8	1	7.9
CCOC(=O)Cn1c(=O)oc2cc(S(=O)(=O)NCc3ccccn3)ccc21	0.7	x	-0.9	1	26.2
Cc1ccc(SCCNS(C)(=O)=O)cc1	0.8	0.31	19.2	0.8	21.4
COc1ccc(-n2c(Cc3cccn3C)nnc2SCC(=O)Nc2ccccc2C)cc1	0.7	x	18.2	0.8	31.2
CCOC(=O)c1cnn(-c2ccccc2)c1N	1	-0.58	10.5	0.9	2.9
O=C1CCc2cc(S(=O)(=O)N3CCC(C(=O)NC4CCCC4)CC3)ccc2N1	0.5	x	14.7	0.9	52.5*
CN(C)/C=C(\C=N\OCc1ccc(Cl)cc1Cl)C(=O)Nc1ccc(Cl)c(Cl)c1	1.1	0.16	-8.6	1.1	-11.2
CCN(CC)c1ccc(C2C(C(=O)OCCOC)=C(C)NC3=C2C(=O)CC(C)(C)C3)cc1 (stereo not drawn)	0.8	0.76	30.3	0.7	19.2
CCNC(=O)CSc1nc2ccccc2c(=O)n1-c1cc(OC)ccc1OC	0.3	0.89	49.4	0.5	72.8*
O=[N+]([O-])c1cccc(-c2nc(-c3ccncc3)no2)c1	0.5	-0.22	95.0*	0.1	53.1*
COc1ccc(C)cc1NC(=O)C(C)N(c1ccc(C)cc1)S(C)(=O)=O (stereo not drawn)	0.4	-1.04	44.3	0.6	55.6*
Brc1cccc(-c2nnc(SCc3ccon3)n2-c2ccccc2)c1	0.6	x	50.4*	0.5	43.6
CCC1SC2=NC(C)=C(C(=O)OC)C(c3ccc(C)cc3)N2C1=O (stereo not drawn)	0.2	0.81	98.6*	0	79.5*
Cc1cc(C)n(-c2ccc(C(=O)OCC(=O)NCc3ccco3)cc2)n1	0.9	0.56	2.3	1	11.3
COc1ccc(S(=O)(=O)N2CCC(C(=O)Nc3c(F)cccc3F)CC2)cc1	0.9	x	-1.2	1	5.6
O=C(Nc1ccccc1C(=O)NC(Cc1ccccc1)C(=O)NC1CCCCCC1)c1ccccc1 (stereo not drawn)	0.3	-0.73	44.6	0.6	71.4*
Cc1nc(NS(=O)(=O)c2ccccc2)sc1NC(=O)OCCN(C)C	0.9	0.19	-4.1	1	14.7
O=C(O)c1ccc(Br)c(S(=O)(=O)N2CCCC2)c1	1	-0.18	8.0	0.9	3.1
Cn1ncc2nc[nH]c(=O)c21	0.6	-0.66	50.3*	0.5	41.1
COC(=O)c1ccc(S(=O)(=O)N(Cc2cc3cc4c(cc3[nH]c2=O)OCO4)C2CCCCC2)cc1	1	x	-2.5	1	1.3
COC(=O)Cc1[nH]nc2c1C1(C(=O)N(Cc3ccccc3)c3ccccc31)C(C#N)=C(N)O2 (stereo not drawn)	0.4	-0.03	64.5*	0.4	60.8*
O=C(c1ccc2c3c(cccc13)CC2)N1CCN(c2ncccn2)CC1	x	-0.31	x	x	x
CCSc1ccccc1C(=O)Nc1cccc(OC)c1	0.9	-0.08	41.2	0.6	6.7
O=C(NNC(=O)c1ccccc1Cl)c1cccs1	x	-0.26	x	x	x
Cc1cc(S(=O)(=O)Nc2cccnc2)c(C)s1	0.8	0.15	41.6	0.6	24.3
CCn1c(CSc2nnc(C)n2-c2ccccc2)nc2cc(S(=O)(=O)N(C)C)ccc21	0.3	1.46	-1.5	1	65.8*
N#Cc1ccc(CSc2nnc(-c3ccncc3)n2CCc2ccccc2)cc1	0.5	-0.02	61.1*	0.4	54.1*
CCOC(=O)c1nnn(CC(=O)Nc2ccccc2OC)c1C(=O)OCC	0.6	-0.55	54.7*	0.5	44.0
COC(=O)C(C)Sc1snnc1-c1ccccc1 (stereo not drawn)	0.4	0.17	91.8*	0.1	63.9*
Cc1cc(NC(=O)c2cc(-c3cccnc3)nc3c(C)c(C)ccc23)no1	0.6	-1.49	22.7	0.8	43.2
